# Measured values: PubChem BioAssay (NCI)
# Compounds without any hit were thinned out: in the full panel of roughly 83,000, 20% have a hit.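 Results are percent growth after 48 hours of single-concentration exposure. 100 means growth as in untreated cells, lower positive values show inhibition; negative values down to -100 show cell death.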 Unmarked numbers belong to inactive results. The source made the active and inactive calls. The calls were made as follows: active = growth percent below 10; inactive = the rest.
# Tested on: OVCAR-3 ovarian
# Test: NCI-60 one-dose screen, 48 h (100 = growth as untreated, 0 = no growth, -100 = all killed)
# Details: 10 µM unless noted
row,Structure (SMILES),growth
1,COc1ccc2c(c1)c(CC(=O)[Se]CC#N)c(C)n2C(=O)c1ccc(Cl)cc1,13.9%
2,C=C(C)[C@@H]1CC[C@]2(COCCCNCCC#N)CC[C@]3(C)[C@H](CC[C@@H]4[C@@]5(C)CC[C@H](OCCCNCCC#N)C(C)(C)[C@@H]5CC[C@]43C)[C@@H]12,71%
3,CCN1CCN(Cc2cn(-c3ccc(S(N)(=O)=O)cc3)nn2)CC1,112%
4,COc1cc(OC)c(/C=C/S(=O)(=O)Cc2ccc(OC)c(NCC(=O)NO)c2)c(OC)c1,2.98% (active)
5,CS(=O)(=O)Nc1cc(-c2ccc3ncc(C#N)c(NCc4ccccc4O)c3c2)cnc1Cl,3.31% (active)
6,CC1(C)[C@@H](O)CC[C@]2(C)[C@H]3CC[C@@H]4[C@H]5[C@H](C(=O)/C=C\c6ccncc6)CC[C@]5(O)CC[C@@]4(C)[C@]3(C)CC[C@@H]12,34.6%
7,COc1ccccc1N1CCN(C2=CC(=O)C(C)=C(C)C2=O)CC1,110%
8,O=C(CSc1nnc(-c2ccc(Cl)cc2)n1-c1ccccc1)Nc1cccc(Cl)c1,82%
9,COc1ccccc1C(=O)Nc1cccc2c1C(=O)C(=O)C=C2,13.1%
10,CCc1cccc(NC(=O)CNc2cc(S(=O)(=O)N(C)C)cc(C)c2C)c1,112%
11,O=C(NNc1nc2cc(F)c(F)cc2n2c(CN3CC4CNCC4C3)ccc12)c1ncccn1 (stereo not drawn),34.6%
12,NC(N)=Nc1ccc(Nc2cccc(Nc3ccc(Cl)c(C(F)(F)F)c3)c2)cn1,-30.7% (active)
13,CCN(CC)c1ccc(NC2=C(Cl)C(=O)c3nc(C)ccc3C2=O)cc1,-29.6% (active)
14,CC1(C)CC[C@]2(CN)CC[C@]3(C)C(=CC[C@@H]4[C@@]5(C)CCCNC(C)(C)[C@@H]5CC[C@]43C)[C@H]2C1,106%
15,NC(=O)c1cccc(-n2ccc3cc(NC(=O)Nc4ccc(N5CCOCC5)c(C(F)(F)F)c4)ccc32)n1,7.68% (active)
16,C#CCn1cccc1CNc1ccc(OC)cc1,-84.7% (active)
17,O=C1[C@@H]2Cc3c([nH]c4ccccc34)[C@H](c3c(Cl)cccc3Cl)N2C(=O)CN1C1CCN(CC2CCCCC2)CC1,20.3%
18,C#CCC#CCN1CCC[C@H]1C(=O)NCC(=O)OC,114%
19,COc1ccc(-c2cc(-c3ccc(Cl)cc3)c(C#N)c(=O)n2Cc2ccc(C(=O)O)cc2)cc1,6.02% (active)

row,Structure (SMILES),growth
1,COc1ccc2c(c1)Oc1nc(N)c(C#N)c(N)c1C2Sc1ccc(C)cc1 (stereo not drawn),-77.1% (active)
2,N#Cc1cccc(CN2CCc3ncn(Cc4ccc(Cl)cc4)c(=O)c3C2)c1,21.7%
3,Cc1nc2ncc(-c3ccc4ncnc(NCc5ccccc5)c4c3)cc2[nH]1,39.2%
4,N=c1c2cc(-c3ccccc3)oc2ncn1/N=C/c1ccc(Cl)cc1,6.82% (active)
5,COc1ccc(N2C(=O)c3cc(Cl)ccc3NC2SCc2ccccc2)cc1 (stereo not drawn),105%
6,COc1c(N2CC3CCCNC3C2)c(F)cc2c(=O)c(C(=O)N/N=C/c3c[nH]c4ccccc34)cn(C3CC3)c12 (stereo not drawn),103%
7,NC/C(=C/F)COc1ccc2nc(NCc3cccnc3)oc2c1,122%
8,C=CC(=O)N1CCC=C(c2cc3c(N[C@H](C)c4ccccc4)ncnc3[nH]2)C1,56.2%
9,CS(=O)(=O)Nc1cc(-c2ccc3ncc(C#N)c(Nc4cccc(Cl)c4F)c3c2)cnc1Cl,-12.8% (active)
10,CCCn1cnc2c(c1=N)C(c1ccc(F)cc1)c1sc3c(CC)cccc3c1O2 (stereo not drawn),-10.2% (active)
11,O=S(=O)(NCCCNc1nccc(-c2[nH]c(-c3ccccc3)nc2-c2ccc(Cl)c(O)c2)n1)c1cccc2ccccc12,18.7%
12,N#Cc1cnc2ccc(-c3cnc(N)nc3)cc2c1N1CCc2cc(F)c(Cl)cc21,8.88% (active)
13,CNc1ncc2cc(-c3ccc(-c4ncccc4F)cc3Cl)c(=O)n(CC3OCC(N)CO3)c2n1 (stereo not drawn),90.7%
14,ClC(Cl)c1nc(-c2ccco2)n2nc(-c3ccccc3)cc2n1,-29.9% (active)
15,NC(N)=Nc1ccc(Oc2cccc(Nc3ccc(Cl)cc3)c2)cn1,-14.3% (active)
16,CC1=CC(=O)C2=C(C)CC(OC(=O)CCc3ccccc3)[C@@H]3[C@H](OC(=O)[C@@H]3C)[C@@H]12 (stereo partly drawn),98.6%
17,CC/C(=C/c1cc(OC)ccc1O)c1ccc2cc(OC)ccc2[o+]1,20.7%
18,COc1ccc(C(=O)c2c(N)c(C#N)cn2-c2ccccc2OC)cc1,14.6%
19,CCc1ccc(SC2c3ccc(N(CC)CC)cc3Oc3nc(N)c(C#N)c(N)c32)cc1 (stereo not drawn),-64.8% (active)
